{
  "source": "PubChem BioAssay AID652096",
  "about": "(National Center for Advancing Translational Sciences (NCATS), 2013)",
  "note": "The source made the active and inactive calls.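 How the source made its calls: active means fold change of 2 or more in glucocerebrosidase protein level on Western blot; inactive means the rest.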",
  "data": [
    {"biological_target": "Lysosomal acid glucosylceramidase (Homo sapiens) (UniProt P04062)", "sequence (P04062 40-536 N409S)": "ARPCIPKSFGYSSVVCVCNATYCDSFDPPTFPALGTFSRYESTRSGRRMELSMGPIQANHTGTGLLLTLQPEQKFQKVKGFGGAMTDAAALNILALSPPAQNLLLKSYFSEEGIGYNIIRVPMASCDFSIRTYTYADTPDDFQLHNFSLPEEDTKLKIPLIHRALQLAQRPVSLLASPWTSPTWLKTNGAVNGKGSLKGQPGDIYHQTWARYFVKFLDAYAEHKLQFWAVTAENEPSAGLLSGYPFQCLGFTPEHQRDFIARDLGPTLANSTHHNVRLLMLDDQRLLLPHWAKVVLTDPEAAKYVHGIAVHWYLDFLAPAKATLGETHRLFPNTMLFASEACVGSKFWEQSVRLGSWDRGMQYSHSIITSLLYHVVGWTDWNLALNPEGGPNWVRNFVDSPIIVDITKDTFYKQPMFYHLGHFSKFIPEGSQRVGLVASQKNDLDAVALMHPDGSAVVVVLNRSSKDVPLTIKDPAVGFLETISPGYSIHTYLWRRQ", "experiment": "Extended Characterization of Activators of N370S glucocerebrosidase as a Potential Chaperone Treatment of Gaucher Disease: Western Blot", "conditions": "Patient cells, GCase protein level, active compounds read high", "excerpt": "Glucocerebrosidase (GCase) catalyzes the hydrolysis of beta-glucocerebroside to glucose and ceramide in lysosomes. Mutations in the glucocerebrosidase gene result in Gaucher disease, an autosomal recessive lysosomal storage disorder. Many of the mutations encountered in patients with Gaucher disease are missense alterations that may cause misfolding, decreased stability and/or mistrafficking of this lysosomal protein. […] These inhibitors include iminosugar analogs and other inhibitors that were discovered as part of previous work. However, the enhancement of enzyme activity by the chaperone action of an enzyme inhibitor must be balanced against the direct inhibition of the enzyme. […] In this extended characterization of our probe, we have further characterized the activity of our probe in relevant models. In this Western Blot assay, we examined the effects of compounds to increase GCase activity. NIH Chemical Genomics Center [NCGC] NIH Molecular Libraries Probe Production Centers Network [MLPCN] MLPCN Grant: MH086442 Assay Submitter (PI): Ellen Sidransky, NHGRI\nThe cells were plated and exposed to the compounds. Cells were harvested and the cell extracts were subjected to SDS-PAGE and Western blotting procedures to evaluate the extent of upregulation of GCase activity.", "values": [
      {"smiles": "C#Cc1ccc(NC(=O)c2cnn3c(C)cc(C)nc23)cc1", "fold change": "2 (active)"}
    ]}
  ]
}
